From PubChem BioAssay (Tox21)
Inconclusive results are not listed. Where a call stands in place of a potency, no number is given. Values without a mark were called inactive. Activity calls are given as the source filed them. Unless noted, the call rests on the fitted dose curve.

Assay: qHTS assay to identify small molecule agonists of the endoplasmic reticulum stress response signaling pathway - cell viability counter screen (AID 1159517);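 further: HeLa cells carrying an ER stress response element beta-lactamase reporter; nearly all actives have a fitted effect of over 50% in size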
Settings: ESRE-bla HeLa viability, CellTiter-Glo luminescence, 5 h; series mostly up to 61 µM
In short: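 Counter-screen wells were identical to the reporter wells. Cells were plated at 1,500 per well and dosed for 5 hr, then read for luminescence 30 min after CellTiter-Glo addition.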
In the case of CCCCC(CC)COC(=O)COc1ccc(Cl)cc1Cl (stereo not drawn), the Potency is reported as “inactive”. With Cn1c(=O)cc(Oc2ccc(F)cc2F)c2cnc(NCC(C)(C)O)nc21 the Potency was “inactive”. In the case of O=C(O)c1ccccc1Cl, the Potency is reported as “inactive”. Compound O=C(O)CNCC(=O)O has an activity change, negative = cytotoxicity of -2.31% [at 6.95 µM]. Work on C/C(=C(\CCOP(=O)(O)O)SC(=O)c1ccccc1)N(C=O)Cc1cnc(C)nc1N yielded an activity change, negative = cytotoxicity of 8.35% [at 6.95 µM]. With CC(C)(COC(=O)c1ccccc1)COC(=O)c1ccccc1 the Potency was “inactive”. For OC(C#CCN1CCCC1)(c1ccccc1)c1ccccc1, the Potency was “inactive”. With C=C(C)C(=O)OCC the Potency was “inactive”. With OCCN1CCN(CCCN2c3ccccc3C=Cc3ccccc32)CC1 the Potency was “inactive”. With ClCCOCCOCCCl the Potency was “inactive”. With CC(CSC(=O)c1ccccc1)C(=O)N1C[C@@H](Sc2ccccc2)C[C@H]1C(=O)O (stereo partly drawn) the Potency was “inactive”. For Nc1c(CC(=O)O)cccc1C(=O)c1ccc(Br)cc1, the Potency was “inactive”. For O=C(O)c1nc(Cl)c(Cl)c(Cl)c1Cl, the Potency was “inactive”.

Assay: qHTS assay to identify small molecule antagonists of the retinoid-related orphan receptor gamma (ROR-gamma) signaling pathway - cell viability counter screen (AID 1159520; active means well fitted cell-killing curve with a large enough effect in the repeat runs; further: nearly all actives have a fitted effect of over 50% in size)
Settings: Tet-on RORgamma CHO cells viability, ATP luminescence, 16 h; series mostly up to 92.4 µM
In short: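 Tet-on ROR gamma CHO cells were given compounds for 2 hr, then doxycycline hyclate at 1 uM final, and incubated 16 hr at 37 C. Viability was measured as ATP content by CellTiter-Glo luminescence.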
With COc1cc2nc(N(C)CCCNC(=O)C3CCCO3)nc(N)c2cc1OC (stereo not drawn) the Potency was “inactive”. In the case of CCCCC(CC)COC(=O)CCCCCCCCC(=O)OCC(CC)CCCC (stereo not drawn), the Potency is reported as “inactive”. With CN(C)C(=O)NC1(c2ccccc2)CCN(CC[C@@]2(c3ccc(F)c(F)c3)CN(C(=O)c3ccccc3)CCO2)CC1 the Potency was “inactive”. For O=[N+]([O-])c1ccc(NCCO)c(OCCO)c1, the Potency was “inactive”. With COc1ccc2cccc(CCNC(C)=O)c2c1 the Potency was “inactive”. With O=C(NCC1CN(c2ccc(N3CCOCC3=O)cc2)C(=O)O1)c1ccc(Cl)s1 (stereo not drawn) the Potency was “inactive”. With CC1=CC=C(C(C)C)CC1 the Potency was “inactive”. For CC(=O)c1cccc([N+](=O)[O-])c1, the Potency was “inactive”. With C=CCOC(=O)CCC1CCCCC1 the Potency was “inactive”. In the case of CC(=O)[O][Al], the Potency is reported as “inactive”. In the case of COc1ccc(C)cc1[N+](=O)[O-], the Potency is reported as “inactive”. For COCC(C)OC(C)=O (stereo not drawn), the Potency was “inactive”. For CCOc1ccc(N=Nc2ccc(/C=C/c3ccc(N=Nc4ccc(OCC)cc4)cc3S(=O)(=O)O)c(S(=O)(=O)O)c2)cc1, the Potency was “inactive”. For CC(C)Cc1ccc(C(C)C(=O)OCc2ccccn2)cc1 (stereo not drawn), the Potency was “inactive”. In the case of CCOc1ccc(O)cc1, the Potency is reported as “inactive”. In the case of O=C(O)c1ccco1, the Potency is reported as “inactive”. In the case of CC[N+](C)(CC)CCOC(=O)C(O)(c1ccccc1)C1CCCCC1 (stereo not drawn), the Potency is reported as “inactive”. For CCCCC1=NC2(CCCC2)C(=O)N1Cc1ccc(-c2ccccc2-c2nn[nH]n2)cc1, the Potency was “inactive”. In the case of Cc1ccc(C(C)OC(=O)C2(C)CCC(C(=O)O)C2(C)C)cc1 (stereo not drawn), the Potency is reported as “inactive”. In the case of Cc1c(N)cccc1[N+](=O)[O-], the Potency is reported as “inactive”. With COc1cc2nc(Cl)nc(N)c2cc1OC the Potency was “inactive”. For Nc1ccccc1S(=O)(=O)c1ccccc1, the Potency was “inactive”. For CCCCC(CC)COC(=O)COc1ccc(Cl)cc1Cl (stereo not drawn), the Potency was “inactive”. For Cn1c(=O)cc(Oc2ccc(F)cc2F)c2cnc(NCC(C)(C)O)nc21, the Potency was “inactive”. In the case of O=C(O)c1ccccc1Cl, the Potency is reported as “inactive”. Compound O=C(O)CNCC(=O)O has an activity, negative = cytotoxicity of 0.267% [at 8.39 µM]. Compound C/C(=C(\CCOP(=O)(O)O)SC(=O)c1ccccc1)N(C=O)Cc1cnc(C)nc1N has an activity, negative = cytotoxicity of -0.156% [at 8.39 µM]. For CC(C)(COC(=O)c1ccccc1)COC(=O)c1ccccc1, the Potency was “inactive”. In the case of OC(C#CCN1CCCC1)(c1ccccc1)c1ccccc1, the Potency is reported as “inactive”. For C=C(C)C(=O)OCC, the Potency was “inactive”. With OCCN1CCN(CCCN2c3ccccc3C=Cc3ccccc32)CC1 the Potency was “inactive”. For ClCCOCCOCCCl, the Potency was “inactive”. With CC(CSC(=O)c1ccccc1)C(=O)N1C[C@@H](Sc2ccccc2)C[C@H]1C(=O)O (stereo partly drawn) the activity, negative = cytotoxicity was 3.47% [at 19 µM]. For Nc1c(CC(=O)O)cccc1C(=O)c1ccc(Br)cc1, the Potency was “inactive”. For O=C(O)c1nc(Cl)c(Cl)c(Cl)c1Cl, the Potency was “inactive”.

Assay: qHTS assay to identify small molecule agonists of the AP-1 signaling pathway - cell viability counter screen (AID 1159525); further: nearly all actives have a fitted effect of over 55% in size; further: potency means the concentration at half of the fitted maximal effect
Settings: ME-180 (cervical carcinoma) AP-1-bla cells viability, ATP luminescence, 5 h; series mostly up to 76.8 µM
In short: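 AP-1-bla ME-180 cells in Opti-MEM with 0.5% dialyzed FBS, compound exposure 5 h at 37 C in 15-point titration. Viability read in the same wells as ATP content by CellTiter-Glo luminescence, normalised to tetra-n-octylammonium bromide and DMSO controls.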
With COc1cc2nc(N(C)CCCNC(=O)C3CCCO3)nc(N)c2cc1OC (stereo not drawn) the Potency was “inactive”. For CCCCC(CC)COC(=O)CCCCCCCCC(=O)OCC(CC)CCCC (stereo not drawn), the Potency was “inactive”. With CN(C)C(=O)NC1(c2ccccc2)CCN(CC[C@@]2(c3ccc(F)c(F)c3)CN(C(=O)c3ccccc3)CCO2)CC1 the Potency was “inactive”. For O=[N+]([O-])c1ccc(NCCO)c(OCCO)c1, the Potency was “inactive”. In the case of COc1ccc2cccc(CCNC(C)=O)c2c1, the Potency is reported as “inactive”. For O=C(NCC1CN(c2ccc(N3CCOCC3=O)cc2)C(=O)O1)c1ccc(Cl)s1 (stereo not drawn), the Potency was “inactive”. For CC1=CC=C(C(C)C)CC1, the Potency was “inactive”. For CC(=O)c1cccc([N+](=O)[O-])c1, the Potency was “inactive”. With C=CCOC(=O)CCC1CCCCC1 the Potency was “inactive”. For CC(=O)[O][Al], the Potency was “inactive”. For COc1ccc(C)cc1[N+](=O)[O-], the Potency was “inactive”. For COCC(C)OC(C)=O (stereo not drawn), the Potency was “inactive”. With CCOc1ccc(N=Nc2ccc(/C=C/c3ccc(N=Nc4ccc(OCC)cc4)cc3S(=O)(=O)O)c(S(=O)(=O)O)c2)cc1 the Potency was “inactive”. In the case of CC(C)Cc1ccc(C(C)C(=O)OCc2ccccn2)cc1 (stereo not drawn), the Potency is reported as 239 nM (active). In the case of CCOc1ccc(O)cc1, the Potency is reported as “inactive”. In the case of O=C(O)c1ccco1, the Potency is reported as “inactive”. For CC[N+](C)(CC)CCOC(=O)C(O)(c1ccccc1)C1CCCCC1 (stereo not drawn), the Potency was “inactive”. For CCCCC1=NC2(CCCC2)C(=O)N1Cc1ccc(-c2ccccc2-c2nn[nH]n2)cc1, the Potency was “inactive”. For Cc1ccc(C(C)OC(=O)C2(C)CCC(C(=O)O)C2(C)C)cc1 (stereo not drawn), the Potency was “inactive”. In the case of Cc1c(N)cccc1[N+](=O)[O-], the Potency is reported as “inactive”. For COc1cc2nc(Cl)nc(N)c2cc1OC, the Potency was “inactive”. For Nc1ccccc1S(=O)(=O)c1ccccc1, the Potency was “inactive”. In the case of CCCCC(CC)COC(=O)COc1ccc(Cl)cc1Cl (stereo not drawn), the Potency is reported as “inactive”. With Cn1c(=O)cc(Oc2ccc(F)cc2F)c2cnc(NCC(C)(C)O)nc21 the Potency was “inactive”. For O=C(O)c1ccccc1Cl, the Potency was “inactive”. With O=C(O)CNCC(=O)O the viability change, negative = cytotoxic was 2.06% [at 6.97 µM]. Work on C/C(=C(\CCOP(=O)(O)O)SC(=O)c1ccccc1)N(C=O)Cc1cnc(C)nc1N yielded a viability change, negative = cytotoxic of -3.18% [at 6.97 µM]. In the case of CC(C)(COC(=O)c1ccccc1)COC(=O)c1ccccc1, the Potency is reported as “inactive”. In the case of OC(C#CCN1CCCC1)(c1ccccc1)c1ccccc1, the Potency is reported as “inactive”. For C=C(C)C(=O)OCC, the Potency was “inactive”. In the case of OCCN1CCN(CCCN2c3ccccc3C=Cc3ccccc32)CC1, the Potency is reported as “inactive”. With ClCCOCCOCCCl the Potency was “inactive”. Work on CC(CSC(=O)c1ccccc1)C(=O)N1C[C@@H](Sc2ccccc2)C[C@H]1C(=O)O (stereo partly drawn) yielded a viability change, negative = cytotoxic of -2.27% [at 15.8 µM]. With Nc1c(CC(=O)O)cccc1C(=O)c1ccc(Br)cc1 the Potency was “inactive”. For O=C(O)c1nc(Cl)c(Cl)c(Cl)c1Cl, the Potency was “inactive”.
